In PubChem BioAssay (EPA / NIEHS) one finds outcome and AC50 data, which are given here for nine compounds.

Read-out in test [1]: solute carrier (SLCO1B1), SLCO1B1 (gene 10599)
Put plainly: LTEA_HepaRG_SLCO1B1: Life Technologies and Expression Analysis (LTEA) Assay for solute carrier (SLCO1B1) using HepaRG (AID 2283530). The conditions noted are these: mRNA level, 48 h; actives raise or lower the signal. The method, boiled down: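 HepaRG, serum-free induction medium, 48 h dosing, 8-pt half-log from 100 uM, 0.5% DMSO vehicle, duplicates. Readout: SLCO1B1 mRNA, qRT-PCR, ACTB/GAPDH/POLR2A normalization; up or down fit vs DMSO.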

Read-out in test [2]: sulfotransferase 2A1 (SULT2A1), SULT2A1 (gene 6822)
Put plainly: LTEA_HepaRG_SULT2A1: Life Technologies and Expression Analysis (LTEA) Assay for sulfotransferase 2A1 (SULT2A1) using HepaRG (AID 2283531). The conditions noted are these: mRNA level, 48 h; actives raise or lower the signal. The method, boiled down:
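Transcript levels of SULT2A1, quantified by qRT-PCR and normalized to three housekeeping genes, serve as the readout. Human HepaRG cultures receive test chemicals for 48 h at up to 100 uM in half-log steps, with 0.5% DMSO vehicle.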

Read-out in test [3]: Transforming Growth Factor (TGFA), TGFA (gene 7039)
Put plainly: LTEA_HepaRG_TGFA: Life Technologies and Expression Analysis (LTEA) Assay for Transforming Growth Factor (TGFA) using HepaRG (AID 2283532). The conditions noted are these: mRNA level, 48 h; actives raise or lower the signal. The method, boiled down: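 Differentiated HepaRG cells exposed 48 hours in serum-free induction medium, 0.5% DMSO vehicle, 8-point half-log series from 100 uM, in duplicate. TGFA mRNA by TaqMan qRT-PCR, normalised to ACTB, GAPDH, POLR2A; bidirectional fit versus DMSO.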

Read-out in test [4]: Transforming Growth Factor (TGFB1), TGFB1 (gene 7040)
Put plainly: LTEA_HepaRG_TGFB1: Life Technologies and Expression Analysis (LTEA) Assay for Transforming Growth Factor (TGFB1) Transporter using HepaRG (AID 2283533). The conditions noted are these: mRNA level, 48 h; actives raise or lower the signal. The method, boiled down: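 HepaRG, 48 h post-plating, switched to serum-free induction medium; chemicals 100 uM top, half-log, 8 pts, 0.5% DMSO, dup; 48 h exposure; RNA → Fluidigm TaqMan qRT-PCR; norm ACTB/GAPDH/POLR2A; bidirectional fit vs DMSO.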

Read-out in test [5]: TIMP1, TIMP1 (gene 7076)
Put plainly: LTEA_HepaRG_TIMP1: Life Technologies and Expression Analysis (LTEA) Assay for TIMP1 using HepaRG (AID 2283534).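 Also: TaqMan qRT-PCR signal normalized to ACTB GAPDH and POLR2A housekeeping genes.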 The conditions noted are these: mRNA level, 48 h; actives raise or lower the signal. The method, boiled down: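 Readout is TIMP1 mRNA level measured by qRT-PCR and normalized to three housekeeping genes. Human HepaRG cells were treated for 48 h in duplicate at eight concentrations up to 100 uM (0.5% DMSO); gain or loss fitted against DMSO.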

Read-out in test [6]: Tumor necrosis factor receptor 1 (TNFRSF1A), TNFRSF1A (gene 7132)
Put plainly: LTEA_HepaRG_TNFRSF1A: Life Technologies and Expression Analysis (LTEA) Assay for Tumor necrosis factor receptor 1 (TNFRSF1A) using HepaRG (AID 2283535). The conditions noted are these: mRNA level, 48 h; actives raise or lower the signal. The method, boiled down:
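Read-out is TNFRSF1A transcript level by TaqMan qRT-PCR, normalized to three housekeeping genes, scored as gain or loss of signal versus 0.5% DMSO. Human HepaRG cells received test chemicals for 48 h at up to 100 uM (half-log series).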

Read-out in test [7]: Cellular tumor antigen p53 (Homo sapiens) (UniProt P04637)
Put plainly: LTEA_HepaRG_TP53: Life Technologies and Expression Analysis (LTEA) Assay for Tumor Protein P53 (TP53) using HepaRG (AID 2283537). The conditions noted are these: mRNA level, 48 h; actives raise or lower the signal. The method, boiled down: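 Gain or loss of TP53 mRNA signal is scored relative to 0.5% DMSO after 48 h chemical treatment of HepaRG liver cells, tested in duplicate at eight half-log concentrations up to 100 uM.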

Read-out in test [8]: UDP glucuronosyltransferase (UGT1A1), UGT1A1 (gene 54658)
Kind of test: LTEA_HepaRG_UGT1A1: Life Technologies and Expression Analysis (LTEA) Assay for UDP glucuronosyltransferase (UGT1A1) using HepaRG (AID 2283538). The conditions noted are these: mRNA level, 48 h; actives raise or lower the signal. The method, boiled down:
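Differentiated human HepaRG cells in serum-free induction medium were exposed in duplicate for 48 h to eight half-log concentrations up to 100 uM in 0.5% DMSO. UGT1A1 mRNA was quantified by TaqMan qRT-PCR, normalized to ACTB, GAPDH and POLR2A, and fitted bidirectionally against DMSO.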

Read-out in test [9]: UDP glucuronosyltransferase (UGT1A6), UGT1A6 (gene 54578)
Kind of test: LTEA_HepaRG_UGT1A6: Life Technologies and Expression Analysis (LTEA) Assay for UDP glucuronosyltransferase (UGT1A6) using HepaRG (AID 2283539). The conditions noted are these: mRNA level, 48 h; actives raise or lower the signal. The method, boiled down: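 HepaRG, 48 h post-plating switch to serum-free induction medium; chemical 48 h, 100 uM top, half-log x8, duplicate, 0.5% DMSO. Phenobarbital 1mM induction control. UGT1A6 mRNA by TaqMan qRT-PCR; gain/loss fit vs DMSO.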

Read-out in test [10]: X-box binding protein 1 (XBP1), XBP1 (gene 7494)
Put plainly: LTEA_HepaRG_XBP1: Life Technologies and Expression Analysis (LTEA) Assay for X-box binding protein 1 (XBP1) using HepaRG (AID 2283540). The conditions noted are these: mRNA level, 48 h; actives raise or lower the signal. The method, boiled down:
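Transcript levels of XBP1, measured by qRT-PCR and normalised to three housekeeping genes, were fitted bidirectionally relative to 0.5% DMSO controls. Human HepaRG cells received eight-point half-log dilutions from 100 uM for 48 h.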

A short description of test [11]: LTEA_HepaRG_LDH_cytotoxicity: Cytotoxicity Assessment in the Life Technologies and Expression Analysis (LTEA) Assay (AID 2283563; active = hit-call score of the fitted dose curve at least 0.9, where 1 is the maximum;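 as to AC50: LDH activity released into spent culture medium as a marker of cell death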). The method, boiled down:
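Cells were thawed and plated for 48 h. Medium was then replaced with serum-free induction medium. Chemicals (8 half-log points, maximum 100 uM, 0.5% DMSO) were added in duplicate for 48 h, after which spent medium was assayed for LDH.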

Test [12] can be described thus: ATG_XTT_Cytotoxicity: Cytotoxicity Assessment in the Attagene TRANS-FACTORIAL HepG2 Assay (AID 2283584; active = hit-call score of the fitted dose curve at least 0.9, where 1 is the maximum). The method, boiled down: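 Cells: human HepG2, transiently transfected with MRTU reporter constructs. Exposure 24 h. Readout: XTT, cell number. Baseline/neg ctrl DMSO; loss-of-signal scored.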
A short description of test [13]: TOX21_p53_BLA_p2_viability: Viability Assessment in the Tox21 HCT-116 p53 Agonism Beta-lactamase Assay, Phase 2 (AID 2283591; active = hit-call score of the fitted dose curve at least 0.9, where 1 is the maximum;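 also: compound exposure lasted 16 h at 37 °C; actives lower the ATP signal meaning cytotoxicity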). The method, boiled down: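 HCT116 p53-bla cells, 4000/well, dosed after 5 h plating (217-fold dilution of DMSO stocks) and incubated 16 h at 37C. Viability taken as cellular ATP by CellTiter-Glo luminescence after 30 min RT; signal loss marks cytotoxicity.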

The nature of test [14]: TOX21_p53_BLA_p3_viability: Viability Assessment in the Tox21 HCT-116 p53 Agonism Beta-lactamase Assay, Phase 3 (AID 2283593; active = hit-call score of the fitted dose curve at least 0.9, where 1 is the maximum;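 also: cells exposed to compound for 16 h before reading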). The method, boiled down:
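HCT116 cells, 4000/well, dosed 5 h after plating by pin transfer (217-fold dilution from DMSO stock) and incubated 16 h at 37C, 5% CO2. Viability read as ATP luminescence with CellTiter-Glo after 30 min at room temperature.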

Test [15] has as its target Cellular tumor antigen p53 (Homo sapiens) (UniProt P04637). Put plainly: TOX21_p53_BLA_p3_ratio: Tox21 HCT-116 p53 Agonism Beta-lactamase Assay, Ratio, Phase 3 (AID 2283596; active = hit-call score of the fitted dose curve at least 0.9, where 1 is the maximum). The method, boiled down:
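HCT116 p53-bla cells (4000/well) given compound in DMSO (217-fold dilution) after 5 h, incubated 16 h at 37C. CCF4-AM substrate 2 h at room temperature; 460/530 nm emission ratio, gain fitted against DMSO.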

Test [16] is described as follows: TOX21_p53_BLA_p4_viability: Viability Assessment in the Tox21 HCT-116 p53 Agonism Beta-lactamase Assay, Phase 4 (AID 2283597; active = hit-call score of the fitted dose curve at least 0.9, where 1 is the maximum;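 also: hits lower the luminescence signal meaning cytotoxicity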). The method, boiled down:
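Cells plated, 5 h pre-incubation; DMSO compounds pinned (217-fold dilution); 16 h, 37C/5% CO2; CCF4-AM 2 h RT; CellTiter-Glo 30 min RT; luminescence read.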

In test [17] the target is Cellular tumor antigen p53 (Homo sapiens) (UniProt P04637). Kind of test: TOX21_p53_BLA_p5_ratio: Tox21 HCT-116 p53 Agonism Beta-lactamase Assay, Ratio, Phase 5 (AID 2283599; active = hit-call score of the fitted dose curve at least 0.9, where 1 is the maximum). The method, boiled down: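 HCT-116 p53-bla cells (4000/well) plated 5 h, dosed with compound (217-fold DMSO dilution) for 16 h at 37 C; CCF4-AM substrate 2 h at room temperature. Activity is the 460/530 nm emission ratio (405 nm excitation), fitted in gain-of-signal direction versus DMSO.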

Test [18] in a line: TOX21_p53_BLA_p5_viability: Viability Assessment in the Tox21 HCT-116 p53 Agonism Beta-lactamase Assay, Phase 5 (AID 2283600; active = hit-call score of the fitted dose curve at least 0.9, where 1 is the maximum). The method, boiled down: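 4000 cells/well; 5 h pre-incubation; DMSO compounds pin-transferred, 217-fold dilution; 16 h, 37C/5% CO2; CCF4-AM 2 h RT; CellTiter-Glo 30 min RT; luminescence.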
Read-out in test [19]: Thyroid Hormone Responsive (THRSP), THRSP (gene 7069)
Kind of test: LTEA_HepaRG_THRSP: Life Technologies and Expression Analysis (LTEA) Assay for Thyroid Hormone Responsive (THRSP) using HepaRG (AID 2283536). The conditions noted are these: mRNA level, 48 h; actives raise or lower the signal. The method, boiled down: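 Differentiated HepaRG cells treated 48 h in serum-free induction medium with 8 half-log concentrations up to 100 uM (0.5% DMSO), duplicates. THRSP mRNA by TaqMan qRT-PCR normalised to ACTB, GAPDH, POLR2A; bidirectional fit versus DMSO.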

Inconclusive results are not listed. Calls of active or inactive are those of the source. The calls were made as follows, unless noted: active = hit-call score of the fitted dose curve at least 0.9, where 1 is the maximum; inactive = score below 0.9.

Chain of Cellular tumor antigen p53 (Homo sapiens) (P04637 whole entry, looked up): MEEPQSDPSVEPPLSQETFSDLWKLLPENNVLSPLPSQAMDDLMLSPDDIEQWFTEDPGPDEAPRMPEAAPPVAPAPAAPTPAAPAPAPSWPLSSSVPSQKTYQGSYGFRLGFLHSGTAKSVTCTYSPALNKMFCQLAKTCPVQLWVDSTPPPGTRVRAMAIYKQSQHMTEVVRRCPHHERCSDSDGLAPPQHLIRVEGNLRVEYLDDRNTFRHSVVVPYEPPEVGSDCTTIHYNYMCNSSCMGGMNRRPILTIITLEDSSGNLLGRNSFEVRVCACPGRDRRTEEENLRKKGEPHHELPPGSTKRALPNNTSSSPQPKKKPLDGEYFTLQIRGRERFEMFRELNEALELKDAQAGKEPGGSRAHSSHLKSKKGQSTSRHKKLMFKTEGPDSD

In the case of `Cc1ccc(C(C)(C)C)c(O)c1`, the compound was classed as inactive in test [1], in test [2], in test [3], in test [4], in [5] and in test [6]. The outcome in [7], in [8], in [9], in test [10], in test [11] and in [12] was inactive. For the same compound, the outcome in test [13], in test [14], in test [15], in [17] and in [18] was inactive. Besides, the AC50 in [16] was 43.2 µM (active).
As to `CN(C)C(=O)NC1(c2ccccc2)CCN(CCC[C@]2(c3ccc(Cl)c(Cl)c3)CCCN(C(=O)c3ccccc3)C2)CC1`, the AC50 in [1] is 19.5 µM (active); in test [2] it was 19.4 µM (active); in test [4], 9.26 µM (active); in test [8], 22 µM (active); in test [9], 22 µM (active); in test [10] it was 12.5 µM (active). Further, the AC50 in test [11] is 19.1 µM (active). The compound was classed as inactive in test [3], in test [5], in [6], in test [7], in test [13] and in [14]. The result in test [15], in [16] and in test [18] was inactive.
Regarding `O=C(Oc1ccccc1)c1cccc(C(=O)Oc2ccccc2)c1`, the result in test [1], in test [2], in test [3], in [4], in test [5] and in [6] was inactive. For the same compound, the call in test [19], in test [8], in test [9], in test [10], in test [11] and in [12] was inactive.
Consider `Nc1nc(=S)c2[nH]cnc2[nH]1`, for which the AC50 in test [1] was 11.4 µM (active); in test [2], 11.4 µM (active); in [19], 9.18 µM (active); in [9], 5.91 µM (active); in test [11], 32.9 µM (active). For the same compound, the outcome in test [3], in [4], in test [5], in test [6], in test [8] and in test [12] was inactive.
Consider `Cc1occc(=O)c1O`, for which the compound was classed as inactive in test [1], in test [2], in [3], in test [4], in [5] and in test [6]. The result in [19], in [8], in test [9], in [10], in test [11] and in test [12] was inactive.
For `CC(C)COC(=O)CCCCC(=O)OCC(C)C`, the compound was called inactive in test [1], in test [2], in test [3], in test [4], in test [5] and in [6]. Moreover, the result in test [19], in test [8], in test [9], in test [11] and in test [12] was inactive.
Consider `CC(=O)S[C@H](C(=O)N[C@H]1Cc2ccccc2[C@H]2CCC[C@@H](C(=O)O)N2C1=O)C(C)C`, for which the compound was called inactive in test [1], in test [2], in [3], in [4], in [5] and in test [6]. Moreover, the compound was classed as inactive in test [7], in [8], in [9], in [10], in test [11] and in test [15]. In addition, in [17], the outcome was inactive.
Take `CCCCCCCCCC[N+](C)(C)[O-]`: the outcome in test [1], in [2], in test [3], in test [4], in [5] and in test [6] was inactive. Further, the compound was classed as inactive in [7], in test [8], in [9], in test [10], in test [11] and in [12]. Further, the call in test [14], in [15] and in [18] was inactive.
For the compound `Cc1cc(Cc2ccc(N)c(C)c2)ccc1N`, the call in test [1], in [2], in [3], in test [4], in test [5] and in test [6] was inactive. Also, the call in test [7], in test [9], in test [10], in test [11], in test [12] and in test [13] was inactive. In addition, the compound was classed as inactive in test [14], in [15], in [16], in test [17] and in test [18]. For the same compound, the AC50 in [8] is 28.1 µM (active).
